Most compounds without a hit are left out; they make up all but 4.1% or so of the library.
hgDAF12 agonist: hgDAF-12 agonism, primary luciferase screen; HEK293 GAL4-hgDAF12 UAS-luciferase reporter, agonist luminescence; normalized to butyrate control; activation, % at 6.8 µM; 1.8% of 370,000 active; AID 687014;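 active = activation above a cutoff set at the mean of all screened compounds plus 3 SD, cut at about 10% in these data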;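 note: 0% = DMSO wells and 100% = sodium butyrate wells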
ssDAF-12 act: S. stercoralis DAF-12 activation, primary screen | 1% of 370,000 active | activation, % at 6.8 µM | HEK293 ssDAF-12/GRIP1 lit1-tk-luc reporter, luminescence; % of 3 µM dafachronic acid response;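 active = activation above the mean over all tested compounds plus 3 SD, cut at about 0.9% in these data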;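 note: 0% = DMSO-only wells and 100% = 3 µM delta7-dafachronic acid wells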
DAX1 inh-1: blocks DAX1 repression of SF-1 activated StAR promoter; HEK293T StAR-luciferase reporter, SF-1/DAX-1 repression relief; 1.1% of 370,000 active; inhibition, % at 6.8 µM; AID 652010;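 active = inhibition above the mean over all tested compounds plus 3 SD, cut at about 3.6% in these data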;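 note: 0% = DAX-1 cells with DMSO and 100% = cells lacking DAX-1 with DMSO; higher inhibition means more luminescence from relief of DAX-1 repression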
hcDAF-12 act: H. contortus DAF-12 activation, primary screen | activation, % at 6.8 µM | AID 652067 | HEK293 hcDAF-12 lit1-tk-luc reporter, luminescence; 0% DMSO, 100% Δ7-dafachronic acid | 1.4% of 370,000 active;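 active = activation above the mean of all tested compounds plus 3 SD, cut at about 5.5% in these data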;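 note: 100% = response to 3 µM Δ7-dafachronic acid high control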
DAX1 inh-2: inhibitors of human orphan nuclear receptor DAX1 (NR0B1) | P51843 | HEK293 Gal4-DAX1 luciferase reporter, luminescence | inhibition, % at 6.75 µM | 0.99% of 340,000 active | AID 504766;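 active = inhibition above the mean over all tested compounds plus 3 SD, cut at about 4.2% in these data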;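 note: 0% = DAX1-transfected cells with DMSO and 100% = empty-vector control cells with DMSO; inhibition shows as a rise in luminescence from relieved DAX1 repression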
Target sequence (P51843 207-470 limits assumed): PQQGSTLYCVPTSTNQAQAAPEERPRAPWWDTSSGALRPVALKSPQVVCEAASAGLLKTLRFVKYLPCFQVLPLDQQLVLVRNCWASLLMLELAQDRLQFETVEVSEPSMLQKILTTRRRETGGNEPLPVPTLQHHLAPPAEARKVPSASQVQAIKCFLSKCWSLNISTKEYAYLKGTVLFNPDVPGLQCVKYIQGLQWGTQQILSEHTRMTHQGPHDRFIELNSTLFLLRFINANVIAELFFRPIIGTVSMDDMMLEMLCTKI
* hit, by the source's call.

CN(C)c1ccc(Nc2nc(N)c3ccccc3n2)cc1 was read as hgDAF12 agonist 10.5*, ssDAF-12 act 0.9, DAX1 inh-1 2.2, hcDAF-12 act 4.3 and DAX1 inh-2 -5.1.
Screening FC(F)(F)c1ccc(NCCc2ccccc2)nc1 returned hgDAF12 agonist -0.4, ssDAF-12 act -0.6, DAX1 inh-1 0.4, hcDAF-12 act -1.2 and DAX1 inh-2 5.1*.
For C[C@@H](CO)N(CCc1cn(Cc2ccccc2)nn1)S(=O)(=O)c1ccccc1Br the results were hgDAF12 agonist -2.0, ssDAF-12 act -1.2, DAX1 inh-1 -0.6 and hcDAF-12 act -2.7.
`O=C(Nc1ccc2ccccc2c1)NC1CCCCN(Cc2cccc(Cl)c2)C1=O` (stereo not given) gave hgDAF12 agonist 0.9, ssDAF-12 act -1.3, DAX1 inh-1 -0.6 and hcDAF-12 act -2.2.
Screening COC(=O)[C@]12C[C@H](CC(=O)NCC3CCCCC3)C(=O)N(Cc3ccccc3)C1=C[C@H](C1CCCC1)O[C@@H]2C returned hgDAF12 agonist -0.3, ssDAF-12 act -0.1, DAX1 inh-1 -0.4 and hcDAF-12 act 0.6.
`Cc1cc(NC(=O)CSc2nnc(-c3ccncc3)n2C)n(-c2ccccc2)n1` gave hgDAF12 agonist -1.4, ssDAF-12 act -1.5, DAX1 inh-1 0.4, hcDAF-12 act -1.1 and DAX1 inh-2 6.0*.
For CC(=O)N1CCN(c2cc(C)nc3nc(C)nn23)CC1 the results were hgDAF12 agonist 0.5, ssDAF-12 act -0.8, DAX1 inh-1 0.2 and hcDAF-12 act -1.1.
O=C(Nc1ccc(OC(F)F)c(Cl)c1)c1cccc(OC(F)F)c1 was read as DAX1 inh-2 -0.6.
Screening Cc1ccc(-c2cc(C(=O)NN=Cc3c(O)ccc4ccccc34)[nH]n2)cc1C returned hgDAF12 agonist -5.9, ssDAF-12 act -1.7, DAX1 inh-1 -4.1 and hcDAF-12 act -3.9.
FC(F)(F)c1nnc(N2CCN(c3ccc(Cl)cc3)CC2)s1 was read as hgDAF12 agonist -0.5, ssDAF-12 act -2.0, DAX1 inh-1 -0.3, hcDAF-12 act -2.8 and DAX1 inh-2 5.2*.
Screening Cc1cc2nc(-c3ccccc3O)[nH]c2cc1C returned hgDAF12 agonist 11.7*, ssDAF-12 act 0.7, DAX1 inh-1 4.1*, hcDAF-12 act 5.8* and DAX1 inh-2 2.2.
Screening CN(C)c1ccc(C(=O)NN2C(=O)c3ccccc3C2=O)cc1 returned hgDAF12 agonist 10.7*, ssDAF-12 act -1.2, DAX1 inh-1 -0.2, hcDAF-12 act -0.2 and DAX1 inh-2 0.0.
`O=C(NNC(=O)c1ccccc1F)c1cccc(-n2cccc2)c1` gave hgDAF12 agonist 4.4, ssDAF-12 act -0.9, DAX1 inh-1 3.7*, hcDAF-12 act -0.9 and DAX1 inh-2 1.4.
CCOc1ccc(C(=O)N/N=C/c2ccccc2[N+](=O)[O-])cc1 was read as hgDAF12 agonist 10.5*, ssDAF-12 act -0.7, DAX1 inh-1 3.1, hcDAF-12 act 3.4 and DAX1 inh-2 0.4.
Cc1occc1-c1nnc(SCC(=O)NCCc2ccccc2)o1 was read as hgDAF12 agonist 4.3, ssDAF-12 act -0.1, DAX1 inh-1 0.1, hcDAF-12 act -1.6 and DAX1 inh-2 0.6.
Cn1c(NC(=O)c2ccco2)c(-c2ccccc2)c(=O)c2ccccc21 was read as hgDAF12 agonist 0.1, ssDAF-12 act -0.5, DAX1 inh-1 -0.2, hcDAF-12 act 1.4 and DAX1 inh-2 4.2*.
For O=C(c1cccs1)N1CCC(c2ccccc2)C1 (stereo not given) the results were hgDAF12 agonist 12.1*, ssDAF-12 act 0.2, DAX1 inh-1 0.7, hcDAF-12 act 2.3 and DAX1 inh-2 1.2.
C/C(=N\NC(=O)c1ccc(Cl)cc1)c1ccc(N2CCOCC2)cc1 was read as hgDAF12 agonist 6.7, ssDAF-12 act -1.1, DAX1 inh-1 0.3, hcDAF-12 act 0.5 and DAX1 inh-2 -0.5.
Screening C#CCNC(=O)C[C@H]1C[C@@]2(C(=O)OC)C(=C[C@H](C(C)(C)C)O[C@@H]2C)N(Cc2ccc3c(c2)OCO3)C1=O returned hgDAF12 agonist -0.9, ssDAF-12 act -1.0, DAX1 inh-1 -1.2 and hcDAF-12 act -1.1.
N#CCCN(C(=O)COC(=O)c1ccc2ccccc2n1)c1ccccc1 was read as hgDAF12 agonist 3.9, ssDAF-12 act -0.8, DAX1 inh-1 0.8, hcDAF-12 act 1.0 and DAX1 inh-2 -0.5.
For Cn1c(=O)c2[nH]c(SCC(=O)NCCc3cccc(F)c3)nc2n(C)c1=O the results were hgDAF12 agonist -0.6, ssDAF-12 act -0.8, DAX1 inh-1 -0.4 and hcDAF-12 act -0.7.
For CC(=O)Oc1ccc(C(=O)Nc2ccccc2C(=O)Nc2cccc(C(=O)O)c2)cc1 the results were hgDAF12 agonist 0.6, ssDAF-12 act -1.0, DAX1 inh-1 0.2, hcDAF-12 act -1.4 and DAX1 inh-2 5.4*.
`O=C(Nc1ccc2c(c1)OCCO2)c1cnn(-c2ccccc2)n1` gave hgDAF12 agonist 9.7, ssDAF-12 act 0.0, DAX1 inh-1 4.2*, hcDAF-12 act 1.4 and DAX1 inh-2 -0.4.
Screening CCOc1ccc(CCNC(=O)c2ccc(Oc3ccccc3)cc2)cc1OCC returned hgDAF12 agonist -2.3, ssDAF-12 act -2.0 and hcDAF-12 act -3.4.
`COc1ccccc1N1CCN(/N=C/C(Cl)=C/c2ccccc2)CC1` gave hgDAF12 agonist 7.7, ssDAF-12 act -0.5, DAX1 inh-1 0.6, hcDAF-12 act 2.0 and DAX1 inh-2 5.0*.
CCCCOc1ccc(-c2cn3ccccc3n2)cc1[N+](=O)[O-] was read as hgDAF12 agonist 10.8*, ssDAF-12 act -1.2, DAX1 inh-1 0.3, hcDAF-12 act 1.0 and DAX1 inh-2 -1.3.
For Cn1ncc(Cl)c1C(=O)Nc1ccc2c(c1)OCO2 the results were hgDAF12 agonist 3.6, ssDAF-12 act 0.0, DAX1 inh-1 0.8, hcDAF-12 act 6.3* and DAX1 inh-2 1.3.
N#Cc1ccc2nc(-c3ccc(CN4CCC5(CC4)CNc4ccccc45)cc3)c(-c3ccccc3)nc2c1 was read as hgDAF12 agonist -0.4, ssDAF-12 act -1.1, DAX1 inh-1 -0.6 and hcDAF-12 act -1.3.
O=C(NCCc1c[nH]c2ccccc12)c1c(Cl)nc2sccn12 was read as hgDAF12 agonist 1.8, ssDAF-12 act -1.4, DAX1 inh-1 0.1, hcDAF-12 act 0.0 and DAX1 inh-2 -0.5.
Screening CC(C)[C@H](NC(=O)c1ccccc1)C(=O)N1CCC[C@H]1C(=O)NCCc1ccccc1Cl returned hgDAF12 agonist 5.1, ssDAF-12 act -0.9, DAX1 inh-1 -1.2 and hcDAF-12 act -1.8.
`Cn1c(-c2ccccc2)cccc1=O` gave hgDAF12 agonist 0.6, ssDAF-12 act 1.3*, DAX1 inh-1 -0.1, hcDAF-12 act 1.4 and DAX1 inh-2 1.2.
